The values below come from PubChem BioAssay (EPA / NIEHS).

The structures appear in SMILES notation. Records with an inconclusive call do not appear. Activity calls are given as the source filed them. The calls were made as follows: active = hit-call score of the fitted dose curve at least 0.9, where 1 is the maximum; inconclusive = response in the unintended direction; inactive = score below 0.9.

Sequence of Cellular tumor antigen p53 (Homo sapiens) (P04637 whole entry, looked up): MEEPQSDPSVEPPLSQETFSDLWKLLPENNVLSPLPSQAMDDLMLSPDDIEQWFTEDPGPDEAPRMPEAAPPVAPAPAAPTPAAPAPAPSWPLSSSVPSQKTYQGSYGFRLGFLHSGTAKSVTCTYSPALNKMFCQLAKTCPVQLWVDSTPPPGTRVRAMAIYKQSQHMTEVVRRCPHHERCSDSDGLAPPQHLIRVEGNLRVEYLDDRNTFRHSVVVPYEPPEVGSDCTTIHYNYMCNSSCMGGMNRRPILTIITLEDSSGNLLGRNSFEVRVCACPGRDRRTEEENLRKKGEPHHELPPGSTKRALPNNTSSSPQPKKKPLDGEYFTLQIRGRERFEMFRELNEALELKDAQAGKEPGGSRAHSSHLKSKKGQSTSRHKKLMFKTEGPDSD

System in the first experiment: not listed separately
Description: TOX21_p53_BLA_p2_viability: Viability Assessment in the Tox21 HCT-116 p53 Agonism Beta-lactamase Assay, Phase 2 (AID 2283591).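 Also: compound exposure lasted 16 h at 37 °C; actives lower the ATP signal meaning cytotoxicity.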 The essentials: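 HCT-116 p53-bla cells (4000/well) rested 5 h at 37C, then received compounds in DMSO (217-fold dilution) for 16 h at 37C, 5% CO2. After the CCF4 read, CellTiter-Glo was added; ATP luminescence was read after 30 min at room temperature.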
For `CCCCN1C=CN(C)C1`, the call was inactive.

Turning to `O=C(O)CNCC(=O)O`, the result was inactive.

Turning to `C[C@@]12CCC[C@H]1[C@@H]1CC[C@H]3C[C@@H](O)CC[C@]3(C)[C@H]1CC2`, the result was inactive.

Regarding `C[N+](C)(C)CC[N+]1(C)Cc2c(Cl)c(Cl)c(Cl)c(Cl)c2C1`, the result was inactive.

`CN(C)CCCNCCC#N`: the call was inactive.

`O=C(CCc1ccc(O)cc1)c1c(O)cc(O)cc1O`: the result was inactive.

As for `CC(=O)Oc1cc2c(s1)CCN(C(C(=O)C1CC1)c1ccccc1F)C2` (stereo not drawn), the result was inactive.

In the case of `O=C(Nc1ccc(O)cc1)c1ccccc1O`, the result was inactive.

Regarding `CC1CCc2nccnc21` (stereo not drawn), the outcome was inactive.

On to `ClC/C=C/CCl`, for which the result was inactive.

With `CC[C@@]1(O)C[C@@H]2CN(CCc3c([nH]c4ccccc34)[C@@](C(=O)OC)(c3cc4c(cc3OC)N(C)[C@H]3[C@@](O)(C(=O)OC)[C@H](OC(C)=O)[C@]5(CC)C=CCN6CC[C@]43[C@@H]65)C2)C1`, the call was inactive.

Regarding `CCC(C)[O-].CCC(C)[O-].CCOC(=O)/C=C(/C)[O-].[Al+3]`, the result was inactive.

For `Nc1cc(Cl)c(NC2=NCCN2)c(Cl)c1`, the call was inactive.

Take `SCCCCCCCCS`: the outcome was inactive.

Turning to `Cc1nc2n(c(=O)c1CCN1CCC(c3noc4cc(F)ccc34)CC1)CCC[C@H]2O`, the call was inactive.

For the compound `O.O=C([O-])CC([S-])C(=O)[O-].[Au+].[Na+].[Na+]` (stereo not drawn), the result was inactive.

`Cc1cc(C(=O)O)ccc1[N+](=O)[O-]`: the compound was classed as inactive.

As for `CN(CCO)CC(O)Cn1cnc2c1c(=O)n(C)c(=O)n2C` (stereo not drawn) (tested in a mixture with another compound), the compound was classed as inactive.

Take `CN1CCCN=C1/C=C/c1cccs1`: the compound was called inactive.

Turning to `CCCCCCCCCCCC(=O)N(CC)CC`, the call was inactive.

As for `CCOC(=O)[C@H](CCc1ccccc1)N[C@@H](C)C(=O)N1C(=O)N(C)C[C@H]1C(=O)O`, the call was inactive.

Regarding `C1COC1`, the outcome was inactive.

As for `O=C(O)c1c(Cl)cccc1Cl`, the compound was classed as inactive.

As to `CC(C)Cc1nccs1`, the compound was classed as inactive.

On to `BrCCCCCBr`, for which the result was inactive.

Consider `Nc1ncnc2c1ncn2[C@H]1CC[C@@H](CO)O1`, for which the compound was called inactive.

On to `C[N+]1(CCCCC[N+]2(C)CCCC2)CCCC1`, for which the compound was classed as inactive.

On to `O=C(O)CN(CC(=O)O)CC1=CC2C(=CC1=O)Oc1cc(O)c(CN(CC(=O)O)CC(=O)O)cc1C21OC(=O)c2ccccc21` (stereo not drawn), for which the compound was classed as inactive.

In the case of `CC(=C(CCOC(=O)C(C)C)SSC(CCOC(=O)C(C)C)=C(C)N(C=O)Cc1cnc(C)nc1N)N(C=O)Cc1cnc(C)nc1N`, the compound was classed as inactive.

`Cc1ncc(CO)c(C=O)c1O`: the compound was classed as inactive.

Consider `O=[N+]([O-])c1ccccc1CCO`, for which the compound was called inactive.

Consider `CCC(C)SSC(C)CC` (stereo not drawn), for which the compound was classed as inactive.

Turning to `CCCC(=O)OC(=O)CCC`, the compound was called inactive.

In the case of `COc1cc(N)c(Cl)cc1C(=O)NC1CCN(Cc2ccccc2)CC1`, the compound was called inactive.

As to `C=CC(=O)OCCCl`, the outcome was inactive.

`CN(C)CC/C=C1/c2ccccc2COc2ccc(CC(=O)O)cc21`: the outcome was inactive.

Turning to `CS(=O)(=O)OCCCNCCCOS(C)(=O)=O`, the call was inactive.

With `COc1ccc(C(=O)CCC(=O)O)c2ccccc12`, the result was inactive.

For `O=C1c2ccccc2-c2ccccc21`, the call was inactive.

System in another experiment: not listed separately
Put plainly: TOX21_p53_BLA_p3_viability: Viability Assessment in the Tox21 HCT-116 p53 Agonism Beta-lactamase Assay, Phase 3 (AID 2283593).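 Also: cells exposed to compound for 16 h before reading.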 An outline of the steps: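 HCT-116 cells (4000/well) rested 5 h at 37C, then got DMSO compounds by pin tool (217-fold dilution) for 16 h at 37C, 5% CO2. After the bla read, CellTiter-Glo was added and luminescence read at 30 min, room temperature.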
For the compound `CN(C)CCCNCCC#N`, the compound was classed as inactive.

Consider `O=C(CCc1ccc(O)cc1)c1c(O)cc(O)cc1O`, for which the compound was called inactive.

Take `CC(=O)Oc1cc2c(s1)CCN(C(C(=O)C1CC1)c1ccccc1F)C2` (stereo not drawn): the result was inactive.

For the compound `CC1CCc2nccnc21` (stereo not drawn), the outcome was inactive.

As for `CCC(C)[O-].CCC(C)[O-].CCOC(=O)/C=C(/C)[O-].[Al+3]`, the outcome was inactive.

Consider `Nc1cc(Cl)c(NC2=NCCN2)c(Cl)c1`, for which the outcome was inactive.

For the compound `CN(CCO)CC(O)Cn1cnc2c1c(=O)n(C)c(=O)n2C` (stereo not drawn) (tested in a mixture with another compound), the outcome was inactive.

As for `CCCCCCCCCCCC(=O)N(CC)CC`, the compound was classed as inactive.

As for `C[N+]1(CCCCC[N+]2(C)CCCC2)CCCC1`, the outcome was inactive.

For the compound `O=C(O)CN(CC(=O)O)CC1=CC2C(=CC1=O)Oc1cc(O)c(CN(CC(=O)O)CC(=O)O)cc1C21OC(=O)c2ccccc21` (stereo not drawn), the compound was classed as inactive.

With `COc1cc(N)c(Cl)cc1C(=O)NC1CCN(Cc2ccccc2)CC1`, the compound was called inactive.

For `C=CC(=O)OCCCl`, the call was inactive.

Consider `COc1ccc(C(=O)CCC(=O)O)c2ccccc12`, for which the compound was called inactive.

The target of a further experiment is Cellular tumor antigen p53 (Homo sapiens) (UniProt P04637). Put plainly: TOX21_p53_BLA_p3_ratio: Tox21 HCT-116 p53 Agonism Beta-lactamase Assay, Ratio, Phase 3 (AID 2283596). An outline of the steps:
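HCT116 p53-bla cells (4000/well) given compound in DMSO (217-fold dilution) after 5 h, incubated 16 h at 37C. CCF4-AM substrate 2 h at room temperature; 460/530 nm emission ratio, gain fitted against DMSO.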
With `CCCCN1C=CN(C)C1`, the outcome was inactive.

`O=C(O)CNCC(=O)O`: the outcome was inactive.

For the compound `C[C@@]12CCC[C@H]1[C@@H]1CC[C@H]3C[C@@H](O)CC[C@]3(C)[C@H]1CC2`, the outcome was inactive.

On to `C[N+](C)(C)CC[N+]1(C)Cc2c(Cl)c(Cl)c(Cl)c(Cl)c2C1`, for which the result was inactive.

On to `O=C(Nc1ccc(O)cc1)c1ccccc1O`, for which the result was inactive.

On to `ClC/C=C/CCl`, for which the result was inactive.

Regarding `CC[C@@]1(O)C[C@@H]2CN(CCc3c([nH]c4ccccc34)[C@@](C(=O)OC)(c3cc4c(cc3OC)N(C)[C@H]3[C@@](O)(C(=O)OC)[C@H](OC(C)=O)[C@]5(CC)C=CCN6CC[C@]43[C@@H]65)C2)C1`, the result was inactive.

Regarding `SCCCCCCCCS`, the result was inactive.

Regarding `Cc1nc2n(c(=O)c1CCN1CCC(c3noc4cc(F)ccc34)CC1)CCC[C@H]2O`, the outcome was inactive.

With `O.O=C([O-])CC([S-])C(=O)[O-].[Au+].[Na+].[Na+]` (stereo not drawn), the result was inactive.

In the case of `Cc1cc(C(=O)O)ccc1[N+](=O)[O-]`, the outcome was inactive.

`CN1CCCN=C1/C=C/c1cccs1`: the outcome was inactive.

Turning to `CCOC(=O)[C@H](CCc1ccccc1)N[C@@H](C)C(=O)N1C(=O)N(C)C[C@H]1C(=O)O`, the result was inactive.

Consider `C1COC1`, for which the result was inactive.

In the case of `O=C(O)c1c(Cl)cccc1Cl`, the outcome was inactive.

Turning to `CC(C)Cc1nccs1`, the outcome was inactive.

Consider `BrCCCCCBr`, for which the outcome was inactive.

Consider `Nc1ncnc2c1ncn2[C@H]1CC[C@@H](CO)O1`, for which the result was inactive.

With `CC(=C(CCOC(=O)C(C)C)SSC(CCOC(=O)C(C)C)=C(C)N(C=O)Cc1cnc(C)nc1N)N(C=O)Cc1cnc(C)nc1N`, the result was inactive.

With `Cc1ncc(CO)c(C=O)c1O`, the outcome was inactive.

On to `O=[N+]([O-])c1ccccc1CCO`, for which the outcome was inactive.

As for `CCC(C)SSC(C)CC` (stereo not drawn), the result was inactive.

As for `CCCC(=O)OC(=O)CCC`, the outcome was inactive.

As for `CN(C)CC/C=C1/c2ccccc2COc2ccc(CC(=O)O)cc21`, the outcome was inactive.

As to `CS(=O)(=O)OCCCNCCCOS(C)(=O)=O`, the outcome was inactive.

Turning to `O=C1c2ccccc2-c2ccccc21`, the outcome was inactive.
